# Article PMC7862700, “An all-to-all approach to the identification of sequence-specific readers for epigenetic DNA modifications on cytosine”
# Tests used:
# Experiment in all cases: DAPPL (digital affinity profiling via proximity ligation, sequencing); 10 mM Tris-HCl pH 7.5, 50 mM NaCl, 1 mM DTT, 4% glycerol, room temperature, 30 min; GST-TFs on glutathione beads, 16-mer random dsDNA library, 0.1% formaldehyde crosslink after washing; high values mean tight binding
# Settings in all cases: protein: recombinant; tags: N-terminal GST; dsDNA, one strand shown
# [1] = biological target: T1, ERF (Homo sapiens, UniProt P50548 1-548)
# T1 sequence: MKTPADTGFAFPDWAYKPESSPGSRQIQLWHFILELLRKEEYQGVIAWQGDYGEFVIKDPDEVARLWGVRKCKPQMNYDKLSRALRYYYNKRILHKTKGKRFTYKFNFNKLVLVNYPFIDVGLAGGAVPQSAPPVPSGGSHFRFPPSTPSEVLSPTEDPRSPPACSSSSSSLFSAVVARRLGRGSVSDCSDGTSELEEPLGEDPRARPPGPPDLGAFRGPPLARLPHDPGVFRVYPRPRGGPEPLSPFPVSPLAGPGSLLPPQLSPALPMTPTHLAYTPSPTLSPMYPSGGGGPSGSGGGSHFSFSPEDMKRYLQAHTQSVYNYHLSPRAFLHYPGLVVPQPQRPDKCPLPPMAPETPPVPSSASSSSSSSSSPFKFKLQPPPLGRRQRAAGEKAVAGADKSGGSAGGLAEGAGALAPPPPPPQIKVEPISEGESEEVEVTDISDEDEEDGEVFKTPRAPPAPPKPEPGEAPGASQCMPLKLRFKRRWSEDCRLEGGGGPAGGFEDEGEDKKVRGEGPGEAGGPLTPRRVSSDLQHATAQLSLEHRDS
# Method in brief: (§1)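 GST fusions of human transcription factors were expressed in yeast and captured with glutathione beads. Once given DNA barcodes and pooled alongside a tag-only sample, they were incubated for 30 min at room temperature with 200 nmole of a random double-stranded 16-mer DNA library in Tris/NaCl/DTT/glycerol buffer, then washed, crosslinked (0.1% formaldehyde), proximity-ligated, PCR-amplified and sequenced on an Illumina NextSeq500. The binding signal of each hexamer is its read frequency for a factor divided by its frequency for the tag-only sample.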
# [2] = biological target: T2, ETV3L (Homo sapiens, UniProt Q6ZN32 1-361)
# T2 sequence: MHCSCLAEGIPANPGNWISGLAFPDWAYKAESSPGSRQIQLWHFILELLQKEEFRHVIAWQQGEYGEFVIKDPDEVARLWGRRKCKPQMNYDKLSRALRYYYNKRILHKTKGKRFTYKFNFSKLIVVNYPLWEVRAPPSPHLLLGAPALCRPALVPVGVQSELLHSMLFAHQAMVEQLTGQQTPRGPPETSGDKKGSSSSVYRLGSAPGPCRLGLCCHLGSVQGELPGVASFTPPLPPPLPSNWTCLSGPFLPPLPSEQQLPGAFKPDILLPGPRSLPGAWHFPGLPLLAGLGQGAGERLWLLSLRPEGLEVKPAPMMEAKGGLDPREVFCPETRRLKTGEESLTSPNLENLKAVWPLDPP
# Method in brief: as §1
# [3] = biological target: T3, ETS2 (Homo sapiens, UniProt P15036 1-469)
# T3 sequence: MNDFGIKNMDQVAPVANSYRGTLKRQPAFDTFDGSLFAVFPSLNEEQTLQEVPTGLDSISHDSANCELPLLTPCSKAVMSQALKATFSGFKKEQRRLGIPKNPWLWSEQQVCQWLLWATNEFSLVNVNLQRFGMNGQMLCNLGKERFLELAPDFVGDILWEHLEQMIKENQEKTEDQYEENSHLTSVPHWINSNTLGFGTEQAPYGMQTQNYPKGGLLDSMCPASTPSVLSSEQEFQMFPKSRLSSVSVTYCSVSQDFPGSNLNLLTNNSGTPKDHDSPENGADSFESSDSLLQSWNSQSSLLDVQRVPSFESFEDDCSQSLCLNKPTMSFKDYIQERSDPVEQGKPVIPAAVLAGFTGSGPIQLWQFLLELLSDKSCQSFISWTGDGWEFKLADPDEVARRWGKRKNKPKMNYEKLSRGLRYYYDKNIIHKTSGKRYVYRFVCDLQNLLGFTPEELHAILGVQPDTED
# Method in brief: as §1
# [4] = biological target: T4, SPDEF (Homo sapiens, UniProt O95238 1-335)
# T4 sequence: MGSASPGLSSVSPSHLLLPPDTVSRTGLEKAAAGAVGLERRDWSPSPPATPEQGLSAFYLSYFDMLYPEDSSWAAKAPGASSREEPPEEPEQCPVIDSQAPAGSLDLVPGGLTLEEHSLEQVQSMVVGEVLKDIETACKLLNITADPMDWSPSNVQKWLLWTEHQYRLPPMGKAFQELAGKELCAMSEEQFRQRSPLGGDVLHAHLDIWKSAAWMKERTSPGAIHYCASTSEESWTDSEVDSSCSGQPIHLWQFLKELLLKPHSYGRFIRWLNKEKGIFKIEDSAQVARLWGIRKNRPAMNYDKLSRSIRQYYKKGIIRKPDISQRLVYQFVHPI
# Method in brief: as §1
# [5] = biological target: T5, ETV7 (Homo sapiens, UniProt Q9Y603 1-341)
# T5 sequence: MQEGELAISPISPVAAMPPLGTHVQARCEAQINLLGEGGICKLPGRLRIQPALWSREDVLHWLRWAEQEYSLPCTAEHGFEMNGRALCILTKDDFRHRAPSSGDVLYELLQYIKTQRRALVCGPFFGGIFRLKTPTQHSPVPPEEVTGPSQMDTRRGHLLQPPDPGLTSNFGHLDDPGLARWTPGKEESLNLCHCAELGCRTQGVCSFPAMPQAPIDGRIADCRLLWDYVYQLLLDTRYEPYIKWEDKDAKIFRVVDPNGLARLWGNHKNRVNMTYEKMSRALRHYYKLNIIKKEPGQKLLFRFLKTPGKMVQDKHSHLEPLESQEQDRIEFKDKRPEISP
# Method in brief: as §1
# [6] = biological target: T6, ELF5 (Homo sapiens, UniProt Q9UKW6-2 1-255)
# T6 sequence: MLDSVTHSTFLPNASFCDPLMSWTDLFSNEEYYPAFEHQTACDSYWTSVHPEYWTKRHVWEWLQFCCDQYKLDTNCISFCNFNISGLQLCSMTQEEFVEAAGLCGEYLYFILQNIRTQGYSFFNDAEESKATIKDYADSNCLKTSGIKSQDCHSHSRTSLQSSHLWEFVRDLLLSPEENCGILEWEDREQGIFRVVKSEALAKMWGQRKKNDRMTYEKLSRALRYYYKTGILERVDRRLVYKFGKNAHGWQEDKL
# Method in brief: as §1
# [7] = biological target: T7, ETV3 (Homo sapiens, UniProt P41162-2 1-143)
# T7 sequence: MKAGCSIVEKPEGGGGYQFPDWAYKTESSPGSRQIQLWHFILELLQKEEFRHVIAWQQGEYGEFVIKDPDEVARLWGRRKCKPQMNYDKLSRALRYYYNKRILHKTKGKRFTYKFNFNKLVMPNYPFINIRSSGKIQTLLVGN
# Method in brief: as §1
# [8] = biological target: ETV6 (Homo sapiens, UniProt P41212 1-452)
# Sequence of ETV6 (P41212 whole entry): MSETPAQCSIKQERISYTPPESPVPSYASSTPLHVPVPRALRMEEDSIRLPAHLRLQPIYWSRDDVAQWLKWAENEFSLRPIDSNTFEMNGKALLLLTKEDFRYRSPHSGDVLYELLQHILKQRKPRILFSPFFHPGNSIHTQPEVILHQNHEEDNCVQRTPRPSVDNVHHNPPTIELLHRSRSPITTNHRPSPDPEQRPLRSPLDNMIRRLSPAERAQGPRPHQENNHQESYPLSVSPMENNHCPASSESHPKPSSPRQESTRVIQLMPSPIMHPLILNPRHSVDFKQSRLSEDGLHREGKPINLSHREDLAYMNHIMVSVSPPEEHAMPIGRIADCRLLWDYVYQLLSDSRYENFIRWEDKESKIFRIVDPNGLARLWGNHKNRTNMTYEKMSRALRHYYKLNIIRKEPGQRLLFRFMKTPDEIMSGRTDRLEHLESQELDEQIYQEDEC
# Method in brief: as §1
Sequence,binding signal [1],binding signal [2],binding signal [3],binding signal [4],binding signal [5],binding signal [6],binding signal [7],binding signal [8]
CAATCC,"1.25 fold enrichment (6-mer frequency, TF over GST control)","1.2 fold enrichment (6-mer frequency, TF over GST control)","1.22 fold enrichment (6-mer frequency, TF over GST control)","1.4 fold enrichment (6-mer frequency, TF over GST control)","1.16 fold enrichment (6-mer frequency, TF over GST control)","1.21 fold enrichment (6-mer frequency, TF over GST control)","1.19 fold enrichment (6-mer frequency, TF over GST control)","1.22 fold enrichment (6-mer frequency, TF over GST control)"
TATGCT,"1.18 fold enrichment (6-mer frequency, TF over GST control)","1.45 fold enrichment (6-mer frequency, TF over GST control)","1.29 fold enrichment (6-mer frequency, TF over GST control)","1.36 fold enrichment (6-mer frequency, TF over GST control)","1.32 fold enrichment (6-mer frequency, TF over GST control)","1.29 fold enrichment (6-mer frequency, TF over GST control)","1.32 fold enrichment (6-mer frequency, TF over GST control)","1.24 fold enrichment (6-mer frequency, TF over GST control)"
TACTAC,"1.3 fold enrichment (6-mer frequency, TF over GST control)","1.41 fold enrichment (6-mer frequency, TF over GST control)","1.34 fold enrichment (6-mer frequency, TF over GST control)","1.34 fold enrichment (6-mer frequency, TF over GST control)","1.47 fold enrichment (6-mer frequency, TF over GST control)","1.36 fold enrichment (6-mer frequency, TF over GST control)","1.29 fold enrichment (6-mer frequency, TF over GST control)","1.38 fold enrichment (6-mer frequency, TF over GST control)"
CAATAC,"1.38 fold enrichment (6-mer frequency, TF over GST control)","1.3 fold enrichment (6-mer frequency, TF over GST control)","1.22 fold enrichment (6-mer frequency, TF over GST control)","1.23 fold enrichment (6-mer frequency, TF over GST control)","1.35 fold enrichment (6-mer frequency, TF over GST control)","1.18 fold enrichment (6-mer frequency, TF over GST control)","1.29 fold enrichment (6-mer frequency, TF over GST control)","1.22 fold enrichment (6-mer frequency, TF over GST control)"
TGTTAA,"1.19 fold enrichment (6-mer frequency, TF over GST control)","1.14 fold enrichment (6-mer frequency, TF over GST control)","1.11 fold enrichment (6-mer frequency, TF over GST control)","1.09 fold enrichment (6-mer frequency, TF over GST control)","1.1 fold enrichment (6-mer frequency, TF over GST control)","1.13 fold enrichment (6-mer frequency, TF over GST control)","1.16 fold enrichment (6-mer frequency, TF over GST control)","1.16 fold enrichment (6-mer frequency, TF over GST control)"
TTGGTG,"1.28 fold enrichment (6-mer frequency, TF over GST control)","1.25 fold enrichment (6-mer frequency, TF over GST control)","1.32 fold enrichment (6-mer frequency, TF over GST control)","1.33 fold enrichment (6-mer frequency, TF over GST control)","1.15 fold enrichment (6-mer frequency, TF over GST control)","1.27 fold enrichment (6-mer frequency, TF over GST control)","1.32 fold enrichment (6-mer frequency, TF over GST control)","1.18 fold enrichment (6-mer frequency, TF over GST control)"
AATACG,"1.23 fold enrichment (6-mer frequency, TF over GST control)","1.23 fold enrichment (6-mer frequency, TF over GST control)","1.28 fold enrichment (6-mer frequency, TF over GST control)","1.24 fold enrichment (6-mer frequency, TF over GST control)","1.12 fold enrichment (6-mer frequency, TF over GST control)","1.27 fold enrichment (6-mer frequency, TF over GST control)","1.19 fold enrichment (6-mer frequency, TF over GST control)","1.26 fold enrichment (6-mer frequency, TF over GST control)"
TTCCAA,"1.27 fold enrichment (6-mer frequency, TF over GST control)","1.3 fold enrichment (6-mer frequency, TF over GST control)","1.25 fold enrichment (6-mer frequency, TF over GST control)","1.29 fold enrichment (6-mer frequency, TF over GST control)","1.27 fold enrichment (6-mer frequency, TF over GST control)","1.21 fold enrichment (6-mer frequency, TF over GST control)","1.22 fold enrichment (6-mer frequency, TF over GST control)","1.29 fold enrichment (6-mer frequency, TF over GST control)"
CTACGC,"1.72 fold enrichment (6-mer frequency, TF over GST control)","1.5 fold enrichment (6-mer frequency, TF over GST control)","1.59 fold enrichment (6-mer frequency, TF over GST control)","1.56 fold enrichment (6-mer frequency, TF over GST control)","1.42 fold enrichment (6-mer frequency, TF over GST control)","1.49 fold enrichment (6-mer frequency, TF over GST control)","1.59 fold enrichment (6-mer frequency, TF over GST control)","1.64 fold enrichment (6-mer frequency, TF over GST control)"
CTCACG,"1.25 fold enrichment (6-mer frequency, TF over GST control)","1.3 fold enrichment (6-mer frequency, TF over GST control)","1.4 fold enrichment (6-mer frequency, TF over GST control)","1.26 fold enrichment (6-mer frequency, TF over GST control)","1.25 fold enrichment (6-mer frequency, TF over GST control)","1.26 fold enrichment (6-mer frequency, TF over GST control)","1.23 fold enrichment (6-mer frequency, TF over GST control)","1.25 fold enrichment (6-mer frequency, TF over GST control)"
TTAGGG,"1.21 fold enrichment (6-mer frequency, TF over GST control)","1.14 fold enrichment (6-mer frequency, TF over GST control)","1.08 fold enrichment (6-mer frequency, TF over GST control)","1.18 fold enrichment (6-mer frequency, TF over GST control)","1.06 fold enrichment (6-mer frequency, TF over GST control)","1.11 fold enrichment (6-mer frequency, TF over GST control)","1.11 fold enrichment (6-mer frequency, TF over GST control)","1.08 fold enrichment (6-mer frequency, TF over GST control)"
ATTTCA,"1.22 fold enrichment (6-mer frequency, TF over GST control)","1.16 fold enrichment (6-mer frequency, TF over GST control)","1.22 fold enrichment (6-mer frequency, TF over GST control)","1.28 fold enrichment (6-mer frequency, TF over GST control)","1.13 fold enrichment (6-mer frequency, TF over GST control)","1.25 fold enrichment (6-mer frequency, TF over GST control)","1.23 fold enrichment (6-mer frequency, TF over GST control)","1.27 fold enrichment (6-mer frequency, TF over GST control)"
TCTGCC,"1.35 fold enrichment (6-mer frequency, TF over GST control)","1.31 fold enrichment (6-mer frequency, TF over GST control)","1.45 fold enrichment (6-mer frequency, TF over GST control)","1.26 fold enrichment (6-mer frequency, TF over GST control)","1.49 fold enrichment (6-mer frequency, TF over GST control)","1.31 fold enrichment (6-mer frequency, TF over GST control)","1.35 fold enrichment (6-mer frequency, TF over GST control)","1.32 fold enrichment (6-mer frequency, TF over GST control)"
ATCTGG,"1.25 fold enrichment (6-mer frequency, TF over GST control)","1.2 fold enrichment (6-mer frequency, TF over GST control)","1.11 fold enrichment (6-mer frequency, TF over GST control)","1.06 fold enrichment (6-mer frequency, TF over GST control)","1.14 fold enrichment (6-mer frequency, TF over GST control)","1.11 fold enrichment (6-mer frequency, TF over GST control)","1.16 fold enrichment (6-mer frequency, TF over GST control)","1.1 fold enrichment (6-mer frequency, TF over GST control)"
ACGGAT,"1.11 fold enrichment (6-mer frequency, TF over GST control)","1.23 fold enrichment (6-mer frequency, TF over GST control)","1.3 fold enrichment (6-mer frequency, TF over GST control)","1.94 fold enrichment (6-mer frequency, TF over GST control)","1.13 fold enrichment (6-mer frequency, TF over GST control)","1.34 fold enrichment (6-mer frequency, TF over GST control)","1.3 fold enrichment (6-mer frequency, TF over GST control)","1.22 fold enrichment (6-mer frequency, TF over GST control)"
